# HTR5A inv ctr: HTR5A inverse agonists in luminescence cell assay, primary screen, counter-screen for OPRM1-OPRD1 heterodimer inverse agonist project, full-deck HTS | HTR5A cell line, inverse agonism | inhibition, % at 9.3 µM | 340,000 compounds, 0.083% hits; in the data active means inhibition mostly above about 23%, no sharp cut-off; inactive means mostly below about 18%;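 further: 0% = cells with DMSO and 100% = no-cell wells with DMSO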
# Target sequence (P47898 whole entry, looked up): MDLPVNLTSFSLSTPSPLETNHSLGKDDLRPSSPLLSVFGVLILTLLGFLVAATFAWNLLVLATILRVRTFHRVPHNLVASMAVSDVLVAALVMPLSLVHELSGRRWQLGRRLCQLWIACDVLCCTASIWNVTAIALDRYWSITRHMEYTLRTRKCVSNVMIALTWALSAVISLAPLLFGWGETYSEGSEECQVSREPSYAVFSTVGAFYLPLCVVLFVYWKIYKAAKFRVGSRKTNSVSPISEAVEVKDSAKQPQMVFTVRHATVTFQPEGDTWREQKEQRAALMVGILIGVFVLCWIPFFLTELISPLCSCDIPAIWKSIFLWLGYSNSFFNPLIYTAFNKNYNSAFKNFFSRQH
# OPRM1-OPRD1 ag: agonists of OPRM1-OPRD1 heterodimerization, primary screen, cell-based, luminescence. activation, % at 9.3 µM. cells. 340,000 compounds, 0.3% hits. Mu-type opioid receptor (Homo sapiens) + Delta-type opioid receptor (Homo sapiens), …. AID 504326, 2011; in the data active means activation above about 18%;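 further: 0% = vehicle-treated cells and 100% = reference agonist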
# HTR5A ag: HTR5A agonists in luminescence cell assay, primary screen, counter-screen for OPRM1-OPRD1 heterodimer agonist project, full-deck HTS; 5-hydroxytryptamine receptor 5A (Homo sapiens), P47898; cell-based; activation, % at 9.3 µM; 340,000 compounds, 0.61% hits; AID 504692, 2011; in the data active means activation mostly above about 9.5%, no sharp cut-off; inactive means mostly below about 7.6%;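 further: 0% = cells with vehicle only and 100% = reference agonist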
# OPRM1-OPRD1 inv: inverse agonists of MOR-DOR heterodimerization, primary screen, cell-based, luminescence. Mu-type opioid receptor (Homo sapiens) + Delta-type opioid receptor (Homo sapiens), …. cell-based MOR-DOR heterodimer luminescence, inverse agonism. inhibition, % at 9.3 µM. 340,000 compounds, 0.21% hits; in the data active means inhibition above about 22%, passing the limit was not always enough;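 further: 0% = cells with DMSO and 100% = wells without cells with DMSO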
# Active calls of the source: *; i = inactive. Hits are enriched below; roughly 1.1% of the tested compounds scored in any of these assays.
SMILES,HTR5A inv ctr,OPRM1-OPRD1 ag,HTR5A ag,OPRM1-OPRD1 inv
Cc1cc(CC(=O)O)n(C)c1C(=O)c1ccc(Cl)cc1,-40,-2,9.7*,13
Cc1cc(-c2nn(-c3ccccc3F)cc2CNCCc2cnc[nH]2)c(C)s1,-9,144*,-3,i
CC(C)C[C@H]1CN=C(Nc2ccccc2)N1CCc1cccc(F)c1,-9,0,4,-1
CCOC(=O)/C(=C/c1ccc(OC(F)F)cc1)C1=Nn2c(nnc2-c2ccc(Cl)cc2)SC1,-34,5,8.4*,-27
O=C1C(Cc2ccccc2)Nc2ncnc(N3CCN(c4ccccc4)CC3)c2N1Cc1ccc(Cl)cc1 (configuration not stated),53*,-12,-18,57*
CN(C)c1ccc(/C=C2\SC(=S)N(Nc3ncc(C(F)(F)F)cc3Cl)C2=O)cc1,-10,-4,3,18
Cc1cc(C)c2nc(-c3ccncc3)cc(C(=O)N3CCN(Cc4ccccc4Cl)CC3)c2c1,-10,0,13*,1
CSc1ccc(S(=O)(=O)Nc2ccccc2C(=O)N2CCOCC2)cc1,4,-4,-2,22
Cc1cccc(NC(=O)C2(C)CC3c4ccccc4C2c2ccccc23)c1 (configuration not stated),-37,14,10*,-73
CC1(NC(=O)CCc2ccccc2)CCN(CCCc2ccccc2)C1=O (configuration not stated),-5,-1,5,3
CC[C@]12C(=O)N(C)C[C@H]([C@@H]3C(=O)N(Cc4ccccc4)C(=O)[C@@H]31)N2C(=O)c1ccc(C(C)(C)C)cc1,-6,-1,7,8
COc1ccc(-c2nn(-c3ccccc3)cc2C#N)cc1,-35,2,14*,-9
CCOC(=O)c1c(C)c2c(n1C)CCC/C2=N\O,-23,-3,3,12
COc1ccc2[nH]c3c(c2c1)CCN1C(=O)C(CC(=O)NCC24CC5CC(CC(C5)C2)C4)C[C@H](C(=O)N2CCOCC2)[C@@]31CCC1CCCC1 (some centres not stated),-15,0,4.4*,0
CC1CCN(C(=O)COC(=O)c2cc([N+](=O)[O-])ccc2N2CCOCC2)CC1,-33,0,12*,2
C=CCN(CC=C)Cc1c(O)ccc2c1oc(=O)c1ccccc12,32,-8,-8,45*
CN(C)CCCN(C(=O)c1ccc(S(=O)(=O)N(C)C)cc1)c1nc2cc3c(cc2s1)OCO3,-5,-3,2,17
COCCn1c(SCC(=O)NNC(=O)Cc2ccccc2)nc2ccccc2c1=O,-18,-3,7,14
Cc1cccc[n+]1CC(=O)Nc1ccccc1,-15,-1,4,6
CC(NC(=S)Nc1c(Cl)cccc1OC(F)F)C(C)(C)C (configuration not stated),2,-1,-1,5
O=C(NCC(=O)N1CCN(S(=O)(=O)c2ccccc2F)CC1)c1ccc2c(c1)OCO2,-31,-2,12*,12
COc1ccc(NC(=O)c2ccc3ccccc3n2)cc1S(=O)(=O)N1CCCCC1,-18,-2,2,10
COc1ccc(-c2nc3ncccn3c2Nc2ccc3c(c2)OCCO3)cc1,7,6,2,-35
Cc1c(OCC(=O)NCc2cccnc2)ccc2c3c(c(=O)oc12)CCC3,13,-4,2,22
Cc1ccc(S(=O)(=O)N2CCN(C(=O)c3ccco3)CC2)c(C)c1,-40,-3,10*,14
SMILES,HTR5A inv ctr,OPRM1-OPRD1 ag,HTR5A ag,OPRM1-OPRD1 inv
O=C(NC(=S)Nc1ccc(O)cc1)c1ccccc1Cl,2,-2,-3,9
CCCCc1c(C)nn(-c2nnc3c4ccccc4n(C)c3n2)c1C,-42,8,12*,-45
O=C(/C=C/c1cccnc1)c1ccc(F)c(F)c1,-4,-2,1,9
CC(C)c1ccc(C2C3=C(COC3=O)Nc3cc4c(cc32)OCO4)cc1 (configuration not stated),-45,11,17*,-51
CCc1nnc(NS(=O)(=O)c2ccc(Nc3ccc([N+](=O)[O-])c4nonc34)cc2)s1,31*,-7,-11,36*
Cc1cc2c(cc1C)C(=O)C(=O)N2,8,-5,-2,24
CN(C1CCS(=O)(=O)C1)S(=O)(=O)c1ccccc1[N+](=O)[O-] (configuration not stated),-31,0,11*,1
Cc1csc(SCC(=O)N(C)c2c(N)n(Cc3ccccc3)c(=O)[nH]c2=O)n1,-32,-2,12*,10
CCOc1ccc(CC(=O)Nc2sc(Cc3ccccc3)cc2C(N)=O)cc1OCC,-49,2,9.6*,-14
CC1CCc2nn(CC(=O)N3CCc4ccccc43)cc2C1 (configuration not stated),14,-2,-5,9
CN(C)S(=O)(=O)c1ccc(C(=O)OCC(=O)N2CC3(C)CC2CC(C)(C)C3)cc1 (configuration not stated),-31,1,13*,-2
O=C1NC2(CCCCC2)C(=O)N1CC(=O)N1CCc2ccccc21,-40,0,11*,2
COc1ccc(OC)c(S(=O)(=O)N(C)CC(=O)N2CCOCC2)c1,22,-4,11*,13
CCN(CC)S(=O)(=O)c1ccc(NC(=O)Nc2cccc(C(F)(F)F)c2)cc1,13,6,13*,-31
Nc1nc(CSC(=S)N2CCOCC2)nc(Nc2ccc(F)cc2)n1,-16,-2,1,13
CCCN1CCN(CCCNC(=O)C(CC)n2nc(C)c3sc4ccccc4c3c2=O)CC1 (configuration not stated),6,-3,10*,15
CN(Cc1ccco1)C(=O)c1ccc(OC2CCN(Cc3ccccn3)CC2)cc1,-3,-2,1,8
COc1ccccc1-c1ccc(SCc2ccc(F)cc2)nn1,-26,0,9.5*,-2
O=C1c2cccnc2C(=O)N1Cc1ccc(Cl)cc1,-1,-2,-5,11
CCOc1ccccc1N=CC1=C(O)CC(c2ccccc2)CC1=O (configuration not stated),-33,-1,13*,6
Cc1ccc(C)c(OCCC(=O)NNC(=O)Cn2nc(C)cc2C)c1,-34,-1,12*,6
CC(=O)Nc1ccc(Nc2nc3ccccc3nc2NS(=O)(=O)c2ccccc2)cc1,13,-2,12*,12
Cn1cnc(S(=O)(=O)NC2CCN(Cc3c(F)cccc3Cl)CC2)c1,-12,-2,4,11
COC(=O)c1cccc(N2C(=O)C(Cl)=C(N3CCOCC3)C2=O)c1,-43,-2,6,9
COc1cc2c(cc1OC)C(c1ccc(-c3cc(Cl)ccc3Cl)o1)=NCC2,-21,1,-2,-7
COc1ccc(NC(=O)/C(C#N)=C\c2ccc(-c3cccc(C(=O)O)c3C)o2)cc1,3,-2,-1,11
Cc1cc(OCC(=O)NC2CCCCC2)ccc1Cl,-38,2,11,-9
CCc1ccc(N2CC(O)(c3cccs3)[N+]3=C2SCCC3)cc1 (configuration not stated),-9,-3,4,13
